From PubChem BioAssay come the findings set out here.

Activity calls are given as the source filed them. Unless noted, the rule behind the calls is not given here.

The test system of experiment [1] is XIP peptide (Xip251-270) binding. The experiment in a line: XIP fragment 251-270 binding compounds – biochemical, small-molecule microarray, fluorescence 635/667 nm, 0.1 µg/mL protein, primary screen (AID 1182). The following applies: fluorescent protein binding, 635 nm, higher = more signal, called active from +8 up or from −8 down.
For experiment [2], the system named is XIP peptide (Xip251-270). The experiment in a line: compounds binding XIP fragment 251-270 – biochemical, small-molecule microarray, fluorescence 635/667 nm, 0.5 µg/mL protein, primary screen (AID 1183). The following applies: fluorescence 635 nm, higher = more signal.
Experiment [3] can be described thus: blood-stage malaria parasite viability loss – strain 3D7, DAPI fluorescence, 100 nL, primary screen (AID 1184).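 Note: parasites grown inside human red blood cells in medium with human serum.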 The following applies: P. falciparum 3D7 growth, 3 d, higher = more signal.
For experiment [4], the target named is Homeobox protein Hox-A13 (Mus musculus) (UniProt Q62424). The experiment in a line: disruptors of Hoxa13 oligonucleotide interaction – biochemical, fluorescence polarization, labeled oligonucleotide, primary screen (AID 1185). The following applies: Hoxa13:DNA binding, 15 min, higher = more signal, called active from +8 up or from −8 down. A general note: In fluorescence polarisation assays a small probe gives low polarisation when free and higher when bound to something large.
Chain of Homeobox protein Hox-A13 (Mus musculus) (Q62424 whole entry, looked up): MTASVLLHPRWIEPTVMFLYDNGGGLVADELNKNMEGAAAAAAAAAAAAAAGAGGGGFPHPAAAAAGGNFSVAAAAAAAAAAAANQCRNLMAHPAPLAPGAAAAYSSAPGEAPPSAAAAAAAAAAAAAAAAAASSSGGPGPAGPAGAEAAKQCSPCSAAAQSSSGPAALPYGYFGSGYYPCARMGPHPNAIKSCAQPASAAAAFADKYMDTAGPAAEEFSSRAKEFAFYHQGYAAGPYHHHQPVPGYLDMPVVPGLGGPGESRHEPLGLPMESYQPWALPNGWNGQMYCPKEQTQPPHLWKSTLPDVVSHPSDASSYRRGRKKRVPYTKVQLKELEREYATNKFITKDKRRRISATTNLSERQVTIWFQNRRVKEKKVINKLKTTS

The nature of experiment [5]: blockers of DNA damage checkpoint Chk1 activation – imaging, HeLa, hydroxyurea, phospho-Chk1 antibody, percent positive cells, primary screen (AID 1186). The following applies: hydroxyurea-induced phospho-Chk1 immunofluorescence imaging, higher = more signal.
Experiment [6] in a line: blockers of DNA damage checkpoint Chk1 activation – imaging, HeLa, hydroxyurea, phospho-Chk1 nuclear intensity, primary screen (AID 1187). The following applies: hydroxyurea-induced phospho-Chk1 immunofluorescence imaging, higher = more signal.

As for `O=C1C2C=CC(C(O)c3ccc(F)cc3)N(Nc3ccccc3)C2C(=O)N1c1ccccc1` (configuration not stated), the figures for the composite z-score in experiment [1] and in experiment [2] were 0.669 (inactive) and -0.168, respectively. In addition, the z-score in experiment [3] was 0.191; in experiment [4], -4.12 (inactive); in experiment [5] it was -0.125 (inactive); in experiment [6], -0.391 (inactive).

As for `Cc1ccccc1C(O)C1C=CC2C(=O)N(C)C(=O)C2N1Nc1ccccc1` (configuration not stated), the results for the composite z-score in experiment [1] and in experiment [2] were 0.381 (inactive) and 0.632, respectively. The z-score is 1.11 in experiment [3], -3.24 (inactive) in experiment [4], 0.251 (inactive) in experiment [5] and -0.594 (inactive) in experiment [6].

With `C=CC[C@]1(C(=O)N2CCOCC2)N=C(c2ccc(OCCCO)cc2)O[C@H]1c1ccccc1`, the composite z-score in experiment [1] was 0.661 (inactive); in experiment [2] it was 0.362. In addition, the z-score is -0.887 in experiment [3], -6.82 (inactive) in experiment [4], -0.274 (inactive) in experiment [5] and -0.217 (inactive) in experiment [6].

For `C=C[C@H](C)[C@@H](O)c1ccc(O)c2ccccc12`, the composite z-score in experiment [1] was -0.233 (inactive); in experiment [2], 0.507. The z-score was -0.935 in experiment [3], -2.67 (inactive) in experiment [4], 0.736 (inactive) in experiment [5] and 0.841 (inactive) in experiment [6].

Take `C=CCNC(=O)[C@H]1[C@@H]2C(=O)O[C@@H](c3ccccc3)[C@@H](c3ccccc3)N2[C@@H](c2ccc(O)cc2)[C@]12C(=O)N(C(=O)OCCOC)c1ccc(C#CCCO)cc12`: the composite z-score in experiment [1] was 0.855 (inactive); in experiment [2], 0.72. In addition, the z-score was -0.353 in experiment [3], -3.9 (inactive) in experiment [4], -0.537 (inactive) in experiment [5] and -0.532 (inactive) in experiment [6].

For `C=CCOC(=O)[C@H]1[C@@H]2C(=O)O[C@@H](c3ccccc3)[C@@H](c3ccccc3)N2[C@@H](c2ccc(OCCOC(=O)[C@@H]3C[C@@H]4C(=O)N5CCC[C@H]5C(=O)N4[C@@H]3c3ccc(O)cc3)cc2)[C@]12C(=O)Nc1ccccc12`, the composite z-score in experiment [1] was 0.188 (inactive); in experiment [2], 0.838. Moreover, the z-score in experiment [3] is -1.8; in experiment [4], 1.28 (inactive); in experiment [5], -0.788 (inactive); in experiment [6] it was -0.507 (inactive).

In the case of `C=C(COC)C(=O)CC[C@@H](OC(=O)c1cccnc1)c1ccc(CO)o1`, the values for the composite z-score in experiment [1] and in experiment [2] were 0.457 (inactive) and 0.496, respectively. For the same molecule, the z-score is -0.469 in experiment [3], -4.3 (inactive) in experiment [4], 0.201 (inactive) in experiment [5] and 0.679 (inactive) in experiment [6].

As to `COc1ccccc1CN1C(=O)c2ccccc2[C@@H](C(=O)NCCN2CCOCC2)[C@@H]1c1ccc(CO)cc1`, the composite z-score in experiment [1] is -0.0758 (inactive); in experiment [2], 0.853. The z-score was -1.86 in experiment [3], -4.64 (inactive) in experiment [4], 0.193 (inactive) in experiment [5] and 0.531 (inactive) in experiment [6].

`C=C(COC)C(=O)CC[C@H](OC(C)=O)c1cccc(OCCO)c1`: the values for the composite z-score in experiment [1] and in experiment [2] were 0.623 (inactive) and -0.762, respectively. Also, the z-score in experiment [3] was -2.3; in experiment [4], -4.76 (inactive); in experiment [5], 0.305 (inactive); in experiment [6] it was -0.0656 (inactive).

As to `CO[C@H]1O[C@H](CO)[C@@H](OC(=O)Nc2ccc3c(c2)OCO3)[C@H](OC(=O)Nc2ccccc2)[C@H]1OC(=O)Nc1ccccc1`, the composite z-score in experiment [1] was 0.981 (inactive); in experiment [2] it was 0.831. For the same molecule, the z-score in experiment [3] was -2.49; in experiment [4] it was -4.76 (inactive); in experiment [5], -0.328 (inactive); in experiment [6], -0.439 (inactive).

Regarding `O=C(OCCF)C1=CCC(c2cccc(Cl)c2)O1` (configuration not stated), the composite z-score in experiment [1] is -0.131 (inactive); in experiment [2], 0.0075. Further, the z-score in experiment [3] was 0.65; in experiment [4], -0.701 (inactive); in experiment [5], 0.0006 (inactive); in experiment [6], 0.215 (inactive).

For `COC(=O)c1ccc(C(O)C2C=CC3C(=O)N(c4ccccc4)C(=O)C3N2Nc2ccc(C#N)cc2)o1` (configuration not stated), the composite z-score in experiment [1] is 0.324 (inactive); in experiment [2] it was 0.37. For the same molecule, the z-score in experiment [3] is 0.229; in experiment [4], -3.24 (inactive); in experiment [5], -0.645 (inactive); in experiment [6] it was -0.852 (inactive).

For `CO[C@H]1O[C@H](CO)[C@@H](OC(=O)Nc2ccc(Oc3ccccc3)cc2)[C@H](OC(=O)Nc2ccccc2)[C@H]1OC(=O)Nc1ccccc1`, the figures for the composite z-score in experiment [1] and in experiment [2] were 1.21 (inactive) and 0.916, respectively. The z-score was -2.21 in experiment [3], -1.38 (inactive) in experiment [4], -0.444 (inactive) in experiment [5] and -0.307 (inactive) in experiment [6].

On to `COC(=O)C(CC#Cc1ccc2c(c1)[C@]1(C(=O)N2)[C@H](c2ccc(OCCO)cc2)N2[C@H](c3ccccc3)[C@H](c3ccccc3)OC(=O)[C@H]2[C@@H]1C(=O)NC[C@H](O)c1ccccc1)C(=O)OC`, for which the composite z-score was 1.14 (inactive) in experiment [1] and 0.836 in experiment [2]. Also, the z-score was -1.79 in experiment [3], -0.715 (inactive) in experiment [4], 0.0415 (inactive) in experiment [5] and 0.364 (inactive) in experiment [6].

Consider `CCCCCN1CC=CC23O[C@@H]4/C=C\CCC(C)OC(=O)C4[C@H]2C(=O)N(CCCCCO)[C@@H]3C1=O` (some centres not stated), for which the figures for the composite z-score in experiment [1] and in experiment [2] were -0.263 (inactive) and 0.0185, respectively. Moreover, the z-score in experiment [3] is -1.24; in experiment [4], -4.05 (inactive); in experiment [5], -0.464 (inactive); in experiment [6], 0.131 (inactive).

Consider `COc1ccc([Si](C)(C)[C@@H]2[C@@H](CC(=O)N(CCO)Cc3ccccc3)O[C@]3(C(=O)N(C)c4ccccc43)[C@H]2C)cc1`, for which the composite z-score in experiment [1] is 1.74 (inactive); in experiment [2], 0.626. For the same molecule, the z-score was -1.55 in experiment [3], -6.65 (inactive) in experiment [4], -0.36 (inactive) in experiment [5] and -1.47 (inactive) in experiment [6].

Take `COCC(=C=CC[C@@H](O)c1ccc(CO)o1)CCO`: the figures for the composite z-score in experiment [1] and in experiment [2] were 0.848 (inactive) and 0.344, respectively. For the same molecule, the z-score in experiment [3] was -1.61; in experiment [4], -3.24 (inactive); in experiment [5], -1 (inactive); in experiment [6] it was -0.68 (inactive).
